The text below walks through data of publication PMC11006913.

Common to all, as to assay: PBM; 200 nM protein, PBS
Conditions in all cases: dsDNA, one strand shown

Assay [1] has as its target PROP1 (Homo sapiens, UniProt O75360 56-141).
The target in assay [2] is PROP1 (Homo sapiens, UniProt O75360 56-141, R99H).
In assay [3] the target is PROP1 (Homo sapiens, UniProt O75360 56-141, F88S).
The target in a further assay is HESX1 (Homo sapiens, UniProt Q9UBX0 95-180, R109Q).
Assay [4] addresses VAX1 (Homo sapiens, UniProt Q5SQQ9 86-172).
In assay [5] the target is VAX1 (Homo sapiens, UniProt Q5SQQ9 86-172, T142I).
VAX1 (Homo sapiens, UniProt Q5SQQ9 86-172, T142I), sequence (Q5SQQ9 86-172 T142I): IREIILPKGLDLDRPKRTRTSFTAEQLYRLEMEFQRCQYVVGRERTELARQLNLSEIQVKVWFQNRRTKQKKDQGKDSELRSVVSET
The target of assay [6] is VAX1 (Homo sapiens, UniProt Q5SQQ9 86-172, K157R).
VAX1 (Homo sapiens, UniProt Q5SQQ9 86-172, K157R), sequence (Q5SQQ9 86-172 K157R): as the sequence (Q5SQQ9 86-172 T142I) above, with I57T, K72R counted along it

VAX1 (Homo sapiens, UniProt Q5SQQ9 86-172), sequence (Q5SQQ9 86-172): as the sequence (Q5SQQ9 86-172 T142I) above, with I57T counted along it
PROP1 (Homo sapiens, UniProt O75360 56-141), sequence (O75360 56-141): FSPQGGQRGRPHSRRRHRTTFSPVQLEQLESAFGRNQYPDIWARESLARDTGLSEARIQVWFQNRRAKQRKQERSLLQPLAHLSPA
PROP1 (Homo sapiens, UniProt O75360 56-141, F88S), sequence (O75360 56-141 F88S): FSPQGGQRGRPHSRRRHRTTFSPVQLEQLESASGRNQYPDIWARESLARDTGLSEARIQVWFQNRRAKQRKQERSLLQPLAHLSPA
PROP1 (Homo sapiens, UniProt O75360 56-141, R99H), sequence (O75360 56-141 R99H): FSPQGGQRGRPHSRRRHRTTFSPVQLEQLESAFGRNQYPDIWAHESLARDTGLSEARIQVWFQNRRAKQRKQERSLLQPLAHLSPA
HESX1, sequence (Q9UBX0 95-180 R109Q): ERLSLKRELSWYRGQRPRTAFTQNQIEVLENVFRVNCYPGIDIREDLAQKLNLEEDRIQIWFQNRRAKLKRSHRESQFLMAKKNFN

For the sequence GGCCACCA, the binding signal with PROP1 [1] is 6.96 upbm affinity estimate (log intensity, higher = more binding, comparable within an allelic series); in the assay with PROP1 [2], 6.82 upbm affinity estimate (log intensity, higher = more binding, comparable within an allelic series); in the assay with PROP1 [3] it was 6.75 upbm affinity estimate (log intensity, higher = more binding, comparable within an allelic series).
For AGCTCCCG, the binding signal in the assay with PROP1 [1] was 6.72 upbm affinity estimate (log intensity, higher = more binding, comparable within an allelic series); in the assay with PROP1 [2], 6.63 upbm affinity estimate (log intensity, higher = more binding, comparable within an allelic series); with PROP1 [3], 6.46 upbm affinity estimate (log intensity, higher = more binding, comparable within an allelic series).
Consider AATGGGGC, for which the binding signal with PROP1 [1] is 8.17 upbm affinity estimate (log intensity, higher = more binding, comparable within an allelic series); with PROP1 [3], 7.05 upbm affinity estimate (log intensity, higher = more binding, comparable within an allelic series).
Turning to AATCAATT, the binding signal with HESX1 was 8.86 upbm affinity estimate (log intensity, higher = more binding, comparable within an allelic series).
For AGGACACC, the binding signal with PROP1 [1] is 6.84 upbm affinity estimate (log intensity, higher = more binding, comparable within an allelic series); with PROP1 [2], 6.77 upbm affinity estimate (log intensity, higher = more binding, comparable within an allelic series); in the assay with PROP1 [3], 6.75 upbm affinity estimate (log intensity, higher = more binding, comparable within an allelic series).
As to GCCTGCGA, the binding signal in the assay with PROP1 [1] was 6.74 upbm affinity estimate (log intensity, higher = more binding, comparable within an allelic series); in the assay with PROP1 [2] it was 6.64 upbm affinity estimate (log intensity, higher = more binding, comparable within an allelic series); with PROP1 [3] it was 6.59 upbm affinity estimate (log intensity, higher = more binding, comparable within an allelic series).
Take ATCTTAAC: the binding signal with PROP1 [1] is 8.34 upbm affinity estimate (log intensity, higher = more binding, comparable within an allelic series); with PROP1 [2], 7.85 upbm affinity estimate (log intensity, higher = more binding, comparable within an allelic series); with PROP1 [3] it was 7.45 upbm affinity estimate (log intensity, higher = more binding, comparable within an allelic series).
Take GGTAAATA: the binding signal in the assay with PROP1 [1] was 8.63 upbm affinity estimate (log intensity, higher = more binding, comparable within an allelic series); in the assay with PROP1 [2], 8.23 upbm affinity estimate (log intensity, higher = more binding, comparable within an allelic series); with PROP1 [3], 7.4 upbm affinity estimate (log intensity, higher = more binding, comparable within an allelic series).
For the sequence AAATCATG, the binding signal in the assay with PROP1 [1] is 8.42 upbm affinity estimate (log intensity, higher = more binding, comparable within an allelic series); with PROP1 [3], 7.26 upbm affinity estimate (log intensity, higher = more binding, comparable within an allelic series).
For the sequence GCGGCCGA, the binding signal in the assay with PROP1 [1] was 6.81 upbm affinity estimate (log intensity, higher = more binding, comparable within an allelic series); with PROP1 [2] it was 6.82 upbm affinity estimate (log intensity, higher = more binding, comparable within an allelic series); with PROP1 [3], 6.76 upbm affinity estimate (log intensity, higher = more binding, comparable within an allelic series).
With CGGCTCCA, the binding signal in the assay with PROP1 [1] was 6.66 upbm affinity estimate (log intensity, higher = more binding, comparable within an allelic series); in the assay with PROP1 [2], 6.76 upbm affinity estimate (log intensity, higher = more binding, comparable within an allelic series); with PROP1 [3], 6.74 upbm affinity estimate (log intensity, higher = more binding, comparable within an allelic series).
In the case of GCTCCTCC, the binding signal with PROP1 [1] is 6.62 upbm affinity estimate (log intensity, higher = more binding, comparable within an allelic series); with PROP1 [2], 6.55 upbm affinity estimate (log intensity, higher = more binding, comparable within an allelic series); with PROP1 [3], 6.45 upbm affinity estimate (log intensity, higher = more binding, comparable within an allelic series).
On to AACTATAT, for which the binding signal in the assay with PROP1 [1] is 8.71 upbm affinity estimate (log intensity, higher = more binding, comparable within an allelic series); with PROP1 [3] it was 7.61 upbm affinity estimate (log intensity, higher = more binding, comparable within an allelic series).
CTCTGGAA: the binding signal with PROP1 [1] is 6.65 upbm affinity estimate (log intensity, higher = more binding, comparable within an allelic series); in the assay with PROP1 [2], 6.87 upbm affinity estimate (log intensity, higher = more binding, comparable within an allelic series); with PROP1 [3], 6.91 upbm affinity estimate (log intensity, higher = more binding, comparable within an allelic series).
With AGACCGTC, the binding signal with PROP1 [1] is 6.82 upbm affinity estimate (log intensity, higher = more binding, comparable within an allelic series); in the assay with PROP1 [2], 6.83 upbm affinity estimate (log intensity, higher = more binding, comparable within an allelic series); in the assay with PROP1 [3], 6.81 upbm affinity estimate (log intensity, higher = more binding, comparable within an allelic series).
For the sequence ACCGAGAG, the binding signal was 6.71 upbm affinity estimate (log intensity, higher = more binding, comparable within an allelic series) with PROP1 [1]; 6.74 upbm affinity estimate (log intensity, higher = more binding, comparable within an allelic series) with PROP1 [2]; 6.73 upbm affinity estimate (log intensity, higher = more binding, comparable within an allelic series) with PROP1 [3].
Turning to TCCAATCA, the binding signal is 8.66 upbm affinity estimate (log intensity, higher = more binding, comparable within an allelic series) in the assay with PROP1 [1]; 8.18 upbm affinity estimate (log intensity, higher = more binding, comparable within an allelic series) in the assay with PROP1 [2]; 7.02 upbm affinity estimate (log intensity, higher = more binding, comparable within an allelic series) with PROP1 [3].
Consider CGCGGTCC, for which the binding signal in the assay with PROP1 [1] is 6.77 upbm affinity estimate (log intensity, higher = more binding, comparable within an allelic series); with PROP1 [2], 6.82 upbm affinity estimate (log intensity, higher = more binding, comparable within an allelic series); with PROP1 [3], 6.49 upbm affinity estimate (log intensity, higher = more binding, comparable within an allelic series).
Turning to AATCACAT, the binding signal was 9.48 upbm affinity estimate (log intensity, higher = more binding, comparable within an allelic series) with PROP1 [1] and 7.46 upbm affinity estimate (log intensity, higher = more binding, comparable within an allelic series) with PROP1 [3].
GCAAATAA: the binding signal with PROP1 [1] is 9 upbm affinity estimate (log intensity, higher = more binding, comparable within an allelic series); with PROP1 [2], 8.48 upbm affinity estimate (log intensity, higher = more binding, comparable within an allelic series); in the assay with PROP1 [3], 7.34 upbm affinity estimate (log intensity, higher = more binding, comparable within an allelic series).
In the case of CTCAGCGC, the binding signal with PROP1 [1] is 6.82 upbm affinity estimate (log intensity, higher = more binding, comparable within an allelic series); with PROP1 [2], 6.86 upbm affinity estimate (log intensity, higher = more binding, comparable within an allelic series); with PROP1 [3] it was 6.88 upbm affinity estimate (log intensity, higher = more binding, comparable within an allelic series).
As for AATCACCT, the binding signal with PROP1 [1] was 8.74 upbm affinity estimate (log intensity, higher = more binding, comparable within an allelic series); in the assay with PROP1 [3] it was 7.3 upbm affinity estimate (log intensity, higher = more binding, comparable within an allelic series).
In the case of CTTGGGTC, the binding signal with PROP1 [1] is 6.81 upbm affinity estimate (log intensity, higher = more binding, comparable within an allelic series); with PROP1 [2], 6.75 upbm affinity estimate (log intensity, higher = more binding, comparable within an allelic series); in the assay with PROP1 [3] it was 6.83 upbm affinity estimate (log intensity, higher = more binding, comparable within an allelic series).
With CAGCGCAC, the binding signal was 7.28 upbm affinity estimate (log intensity, higher = more binding, comparable within an allelic series) in the assay with VAX1 [4]; 7.22 upbm affinity estimate (log intensity, higher = more binding, comparable within an allelic series) with VAX1 [5]; 7.26 upbm affinity estimate (log intensity, higher = more binding, comparable within an allelic series) with VAX1 [6].
CGTCATGA: the binding signal in the assay with VAX1 [4] is 8.84 upbm affinity estimate (log intensity, higher = more binding, comparable within an allelic series); with VAX1 [5], 8.58 upbm affinity estimate (log intensity, higher = more binding, comparable within an allelic series); with VAX1 [6], 8.62 upbm affinity estimate (log intensity, higher = more binding, comparable within an allelic series).
On to CAAATCTA, for which the binding signal was 8.78 upbm affinity estimate (log intensity, higher = more binding, comparable within an allelic series) with VAX1 [4] and 8.51 upbm affinity estimate (log intensity, higher = more binding, comparable within an allelic series) in the assay with VAX1 [5].
For CATTACGC, the binding signal in the assay with VAX1 [4] is 11.1 upbm affinity estimate (log intensity, higher = more binding, comparable within an allelic series); in the assay with VAX1 [5] it was 10.6 upbm affinity estimate (log intensity, higher = more binding, comparable within an allelic series); with VAX1 [6], 10.7 upbm affinity estimate (log intensity, higher = more binding, comparable within an allelic series).
In the case of ATATCGAA, the binding signal is 8.69 upbm affinity estimate (log intensity, higher = more binding, comparable within an allelic series) with VAX1 [4] and 8.53 upbm affinity estimate (log intensity, higher = more binding, comparable within an allelic series) in the assay with VAX1 [5].
On to GCATATGA, for which the binding signal is 8.94 upbm affinity estimate (log intensity, higher = more binding, comparable within an allelic series) with VAX1 [4]; 8.6 upbm affinity estimate (log intensity, higher = more binding, comparable within an allelic series) with VAX1 [5]; 8.79 upbm affinity estimate (log intensity, higher = more binding, comparable within an allelic series) with VAX1 [6].
On to GCGGGAGC, for which the binding signal in the assay with VAX1 [4] is 7.11 upbm affinity estimate (log intensity, higher = more binding, comparable within an allelic series); with VAX1 [5], 7.36 upbm affinity estimate (log intensity, higher = more binding, comparable within an allelic series); with VAX1 [6] it was 7.04 upbm affinity estimate (log intensity, higher = more binding, comparable within an allelic series).
